About 79,000 compounds went through this panel and 15% of them were active in at least one assay; those are over-represented in the sample as a whole. A number with no mark means an inactive call. The source made the active and inactive calls. No stated cut-off is given here; in the data, active means growth inhibition above about 70%; inactive means the rest.
Experiments:
[1] = NCI Yeast Anticancer Drug Screen. Data for the rad50 strain (AID 155);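 further: 0% = growth of vehicle-only cultures of the same strain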; settings: S. cerevisiae rad50 strain growth inhibition, hits give high values
Summary of the method: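 A DNA repair-deficient yeast mutant serves as the test organism; compound-induced growth inhibition is calculated against vehicle-treated cells.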

[2] = NCI Yeast Anticancer Drug Screen. Data for the mec2-1 strain (AID 157); settings: S. cerevisiae mec2-1 strain, hits give high values
Summary of the method: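 Test agents were screened against the mec2-1 yeast strain, with defined DNA repair or cell cycle alteration. Growth was scored as inhibition against vehicle-only controls.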

[3] = NCI Yeast Anticancer Drug Screen. Data for the sgs1 mgt1 strain (AID 161);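 further: 0% = growth of cultures given vehicle only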; settings: S. cerevisiae sgs1 mgt1 strain, hits give high values
Summary of the method: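 Test agents were incubated with a DNA-repair-mutant yeast strain. Growth was then read and compared against vehicle-treated controls.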

[4] = NCI Yeast Anticancer Drug Screen. Data for the cln2 rad14 strain (AID 165);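 further: 0% = growth equal to vehicle treated cultures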; settings: S. cerevisiae cln2 rad14 strain, hits give high values
Summary of the method: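 Growth of compound-exposed yeast (cln2 rad14 genotype) measured and expressed as inhibition relative to vehicle.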

[5] = NCI Yeast Anticancer Drug Screen. Data for the bub3 strain (AID 167); settings: S. cerevisiae bub3 mutant strain, hits give high values
Summary of the method: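 Inhibition values come from growth of compound-treated mutant yeast normalised to vehicle-treated controls.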

[6] = NCI Yeast Anticancer Drug Screen. Data for the mlh1 rad18 strain (AID 175); settings: S. cerevisiae mlh1 rad18 strain growth inhibition, hits give high values
Summary of the method: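 In this whole-cell yeast screen, a strain with altered DNA damage repair is challenged with compound, and its growth is measured against matched vehicle-treated controls.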

[7] = at 5.0 µM (retest, dose inferred, filed as 0.5)
[8] = at 50.0 µM (retest, dose inferred, filed as 5.0)

Compound	growth inhibition [1, 7] [%]	growth inhibition [1, 8]	growth inhibition ([1]; at 50.0 µM)	growth inhibition [2, 7] [%]	growth inhibition [2, 8]	growth inhibition ([2]; at 50.0 µM)	growth inhibition [3, 7] [%]	growth inhibition [3, 8]	growth inhibition ([3]; at 50.0 µM)	growth inhibition [4, 7] [%]	growth inhibition [4, 8]	growth inhibition ([4]; at 50.0 µM)	growth inhibition [5, 7] [%]	growth inhibition [5, 8]	growth inhibition ([5]; at 50.0 µM)	growth inhibition [6, 7] [%]	growth inhibition [6, 8]	growth inhibition ([6]; at 50.0 µM)
COC(=O)c1ccccc1N=NN(C)CC1OC2OC(C)(C)OC2C1OC (configuration not stated)	10	69%	71.2% (active)	17	27%	43.2%	1	36%	74.1% (active)	-3	20%	-0.8%	0	44%	32.6%	4	61%	88% (active)
CCN(CC)c1ccc(N=Nc2ccc(-c3nc4cccn(C)c-4n3)cc2)cc1	8	8%	80.2% (active)	-5	-5%	79.2% (active)	-13	-13%	76.7% (active)	-2	-2%	80.2% (active)	9	9%	84.3% (active)	-4	-4%	82% (active)
CCCCCC(CO)C(O)(C(F)(F)F)C(F)(F)F (configuration not stated)	-23	-5%	44.8%	-26	7%	33.9%	1	9%	65.4%	3	15%	47.4%	0	11%	-30.4%	-26	-1%	49.1%
O=[N+]([O-])c1cc(I)c(O)c(/C=N/NS(=O)(=O)c2ccc(Cl)cc2)c1	-3	11%	88.5% (active)	-8	1%	75.1% (active)	-1	17%	77.7% (active)	-9	-1%	62.2%	-6	-1%	72% (active)	-2	4%	91.8% (active)
O=C(O)[C@@H]1CCCC[C@@H]1C(=O)N(C1CCCCC1)C1CCCCC1	-4	79% (active)	45.1%	-15	86% (active)	14%	8	73% (active)	59%	-7	96% (active)	28.6%	-5	96% (active)	9.45%	-39	89% (active)	0.5%
NC(=S)N/N=C1/C(=O)c2cccc3cccc1c23	10	96% (active)	91.8% (active)	-2	78% (active)	0.1%	1	80% (active)	66.7%	-9	65%	-26.7%	9	65%	7.65%	6	90% (active)	70.5% (active)
C[n+]1c(-c2ccc(/C=C/C=N\NC(=O)c3ccc(C(=O)N/N=C\C=C\c4ccc(-c5cn6ccccc6[n+]5C)cc4)cc3)cc2)cn2ccccc21	18	98% (active)	96.1% (active)	5	97% (active)	96.8% (active)	16	98% (active)	96.8% (active)	22	97% (active)	96.3% (active)	36	97% (active)	95.5% (active)	21	97% (active)	96.8% (active)
O=C(O)/C(=C\c1ccc(F)cc1)c1ccccc1	-3	-12%	48%	-18	-9%	64.9%	-4	-16%	11.9%	29	11%	38.8%	3	28%	70.8% (active)	-12	9%	50.2%
Oc1c(Br)cc(Cl)cc1C(c1cc(Cl)cc(Br)c1O)C(Cl)(Cl)Cl	0	98% (active)	96% (active)	2	99% (active)	98.2% (active)	3	99% (active)	97.8% (active)	-5	98% (active)	97.2% (active)	-1	98% (active)	97.1% (active)	5	98% (active)	90.8% (active)
